The structures appear in SMILES notation. Inconclusive results are not listed. The source made the active and inactive calls. Calls follow the shape of the dose curve; as a rule, active = well fitted inhibition curve with a large enough effect; inconclusive = small, poorly fitted or top-dose-only effect; inactive = flat fitted curve, though single readings scatter. *1 amine or outer side, *2 acyl side, *3 side chain or, on linkers, in order; H or OH if unused. Where a SMILES comes first, the peptide text is derived from it. [ ]: non-standard residue; d: D form. X13 = O=C(C(CC(O)CO)O[*:1])[*:2]; NMeV = CN[CH](C(=O)O)C(C)C; NMeA = CN[CH](C)C(=O)O; βAla = NCCC(=O)O
% is scaled to controls: 0 for no effect and ±100 for the full control effect.

Calcium and integrin-binding protein 1 (Homo sapiens), sequence (Q99828 whole entry, looked up): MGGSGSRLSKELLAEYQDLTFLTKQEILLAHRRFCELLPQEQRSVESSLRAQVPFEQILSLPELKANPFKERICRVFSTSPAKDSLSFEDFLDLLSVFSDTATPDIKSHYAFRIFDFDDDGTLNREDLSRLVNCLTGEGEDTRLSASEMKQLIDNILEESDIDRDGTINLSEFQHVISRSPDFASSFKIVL

This experiment concerns the target Calcium and integrin-binding protein 1 (Homo sapiens) (UniProt Q99828). The experiment in a line: Primary qHTS for Identification of Calcium Integrin Binding Protein 1 (CIB1) Competitor (AID 1508620). Also: top concentration of the series differs between compounds. The note with it: CIB1-GST / FITC-alphaIIb peptide fluorescence polarization; series mostly up to 57.7 µM; activity change, negative = inhibition: at the top concentration. The method in brief: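 Fluorescence polarization competition: GST-tagged CIB1 (1 uM final) preincubated with compound 15 min at room temperature, then FITC-labelled alphaIIb peptide (100 nM final) added. After 15 min at room temperature, polarization read at Ex 480/Em 540.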
(In qHTS, concentration-response curves come from the screen itself.)
For the molecule `CC(C)Oc1ccc(-c2nc(-c3cccc4c3CCC4NCCC(=O)O)no2)cc1C#N` (centres undefined), the “activity change, negative = inhibition” value was 0.146% [at 114 µM] (inactive).

For the molecule `COc1cn(-c2ccc(-n3cccn3)cc2F)nc(-c2ccnn2-c2ccccc2)c1=O`, the “activity change, negative = inhibition” value is -4.65% [at 114 µM] (inactive).

Regarding `COc1cc(OC)cc(-c2ccc3c(-c4ccc(F)cc4)[nH]nc3n2)c1`, the “activity change, negative = inhibition” value was 0.0582% [at 114 µM] (inactive).

For the molecule `O=C(N[C@@H]1CC[C@@H](c2cccc(F)c2F)CN(CC(F)(F)F)C1=O)N1CCC(n2c(=O)[nH]c3ncccc32)CC1`, the “activity change, negative = inhibition” value was 3.88% [at 114 µM] (inactive). With `C=Cc1cc2oc(-c3ccc(O)c(F)c3)nc2cc1O`, the “activity change, negative = inhibition” value is -12.7% [at 114 µM] (inactive). As for `CN1CCN(C2=Nc3ccccc3Nc3ccc(O)cc32)CC1`, the “activity change, negative = inhibition” value is -1.47% [at 114 µM] (inactive).

Take `CCCC1=CC2=C(CO1)C(=O)C(C)(O)C(OC(=O)c1c(C)cc(OC)cc1O)C2` (centres undefined): the “activity change, negative = inhibition” value is 0.243% (inactive). Regarding `C/C=C1/C[N+](C)([O-])C2Cc3c([nH]c4ccccc34)C(=O)CC1C2C(=O)OC` (centres undefined), the “activity change, negative = inhibition” value was -1.27% (inactive). Consider `C=C(C)[C@@]1(O)C[C@@]2(C)C(=CC1=O)CC[C@@H](O)[C@@H]2C`, for which the “activity change, negative = inhibition” value is 2.92% [at 114 µM] (inactive). Take `O=C(CC1CC(c2ccc(F)cc2F)=NO1)N1CCOCC1` (centres undefined): the “activity change, negative = inhibition” value is -3.43% [at 114 µM] (inactive). As for `NCCCCN(Cc1nc2ccccc2[nH]1)[C@H]1CCCc2cccnc21`, the “activity change, negative = inhibition” value was -0.368% (inactive). Next, `NC(=O)[C@@H]1CC[C@H](c2ccc(OCc3ccccc3F)cc2)N1`: 1.93% [at 114 µM] (inactive); `O=C(Nc1cc(-c2ccccc2)nn1-c1ccccc1)c1ccc([N+](=O)[O-])cc1`: -0.29% [at 114 µM] (inactive).

As to `Fc1ccccc1-c1nc2ccn(Cc3ccc(-c4ccc(C(F)(F)F)cc4C(F)(F)F)nn3)cc-2n1`, the “activity change, negative = inhibition” value was 3.43% [at 114 µM] (inactive).

Consider `Cc1cc(C)c2nc(-c3ccccn3)cc(C(=O)Nc3ccc(S(=O)(=O)Nc4onc(C)c4C)cc3)c2c1`, for which the “activity change, negative = inhibition” value was -22.8% [at 114 µM] (inactive).

Turning to `C/C=C1\[C@H](O[C@@H]2O[C@H](CO)[C@@H](O)[C@H](O)[C@H]2O)OC=C(C(=O)OCCc2ccc(O)cc2)[C@H]1CC(=O)OCCc1ccc(O)cc1`, the “activity change, negative = inhibition” value is 3.23% [at 30.2 µM] (inactive). As for `COc1ccc(O[C@@H]2O[C@H](CO)[C@@H](O)[C@H](O)[C@H]2O)cc1OC`, the “activity change, negative = inhibition” value was 1.6% (inactive). Take `NC(=O)c1ccc(F)c2c1C[C@@H](N(C1CCC1)C1CCC1)CO2`: the “activity change, negative = inhibition” value is 3.64% [at 114 µM] (inactive).

Regarding `CC1(C)CC[C@]2(C(=O)O)CC[C@]3(C)C(=CCC4[C@@]5(C)CC[C@H](O[C@@H]6O[C@H](C(=O)O)[C@@H](O)[C@H](O[C@@H]7O[C@H](CO)[C@H](O)[C@H](O)[C@H]7O)[C@H]6O[C@@H]6O[C@H](CO)[C@@H](O)[C@H](O)[C@H]6O)C(C)(C)C5CC[C@]43C)[C@@H]2C1` (some centres undefined), the activity change, negative = inhibition is 10.7% [at 12.4 µM] (inactive).

In the case of `CC1=CC2=C(C)C(=O)[C@](C)(O)[C@H](O)C2=CO1`, the “activity change, negative = inhibition” value was -1.86% [at 114 µM] (inactive). For the molecule `C/C=C1/[C@H](O[C@@H]2O[C@H](CO)[C@@H](O)[C@H](O)[C@H]2O)OC=C2C(=O)O[C@@H]3C[C@@H](C(C)CO)[C@H](COC(=O)C[C@H]21)[C@H]3C` (some centres undefined), the “activity change, negative = inhibition” value is 0.819% (inactive). For `C=C1CCC2[C@](C)(CCC[C@]2(C)C(=O)O)[C@H]1CC/C(C)=C/C(=O)OC` (some centres undefined), the “activity change, negative = inhibition” value was 0.96% (inactive). Consider `O=C(O)c1ccnc2cc(-c3nc4ccccc4n3CCN3CCCCC3)sc12`, for which the “activity change, negative = inhibition” value is -3.33% [at 114 µM] (inactive).

For the molecule `COc1ccc(/C=C/C(N)=O)cc1OC`, the “activity change, negative = inhibition” value is -3.73% [at 114 µM] (inactive). Turning to `COc1ccc(CCc2nc3cc(-c4c(C)noc4C)ccc3n2C[C@H](C)N2CCOCC2)cc1Cl`, the “activity change, negative = inhibition” value is 1.98% [at 114 µM] (inactive). As to `O=C(NCCN1CCCC1)c1cc(-c2ccc(CN3CCOCC3)cc2)nc2ccc(F)cc12`, the “activity change, negative = inhibition” value was -4.52% (inactive). For `Cc1ccc(C)c(NC(=O)CNS(=O)(=O)c2ccc3[nH]c(=O)oc3c2)c1`, the “activity change, negative = inhibition” value is -7.32% [at 114 µM] (inactive).

`COc1ccc(-n2c(=O)[nH]c3cc(C(=O)NCc4ccc(Cl)cc4)sc3c2=O)nc1OC`: the “activity change, negative = inhibition” value was -11.2% [at 114 µM] (inactive). For `C/C(=C\CC[C@H](CO)[C@@H]1CC[C@]2(C)C3=C(CC[C@@]12C)[C@@]1(C)CCC(=O)C(C)(C)C1CC3)C(=O)O` (some centres undefined), the “activity change, negative = inhibition” value is -2.4% (inactive).

On to `CN(C)C(=O)C(O)C(Cc1ccccc1)NC(=O)c1cc2cc(Cl)ccc2[nH]1` (centres undefined), for which the “activity change, negative = inhibition” value was -0.33% [at 114 µM] (inactive). As for `CC1=C[C@@H]2[C@H]3[C@@H]4O[C@@](C)(CC[C@H]4O)[C@H]3CC(=O)[C@]23C(=O)N[C@@H](CC(C)C)[C@@H]3[C@@H]1C`, the “activity change, negative = inhibition” value is -1.57% (inactive). Next, `C=C1CCC2C(C)(C)CC(=O)CC2(C)C1CCC(C)CCO` (centres undefined): -10.7% [at 114 µM] (inactive); `CC(C)c1cc2c(c(O)c1O)[C@@]13CCCC(C)(C)C1[C@@H](O)[C@@H]2OC3=O` (some centres undefined): -14.2% (inactive). With `O=C(N[C@H](Cc1ccccc1)C(=O)O)c1sc2cc(F)ccc2c1Cl`, the “activity change, negative = inhibition” value was 0.391% [at 114 µM] (inactive). As to `CS(=O)(=O)c1ccccc1N1CCN(c2nc3c(c(=O)[nH]2)CSCC3)CC1`, the “activity change, negative = inhibition” value was 1.96% [at 114 µM] (inactive). In the case of `On1ncc(C2CCNCC2)c1-c1cccc(-c2ccccc2)c1` it was 0.223% [at 114 µM] (inactive); in that of `C=C1C(OC(C)=O)C(=O)C2C(C)(C)C(O)CCC2(C)C1CC(OC(C)=O)/C(C)=C/COC(C)=O` (centres undefined), -4.95% (inactive).

With `O=C(NCC(=O)N1CCCC1)Nc1ccc2ccccc2c1`, the “activity change, negative = inhibition” value was -4.67% [at 114 µM] (inactive). Next, `CCC(C)C1NC(=O)C2CCCN2C(=O)C(CC(O)CO)OC(=O)CCNC(=O)C(C)N(C)C(=O)C(C(C)C)N(C)C1=O` (centres undefined) (cyclo([X13]PI[NMeV][NMeA][βAla]); configuration not given here): 2.75% [at 30.2 µM] (inactive).

The values are drawn from PubChem BioAssay (NCATS).
